Experiment [1] has as its system thyroid hormone receptor (rat, GH3 cells). Put plainly: qHTS assay to identify small molecule agonists of the thyroid receptor (TR) signaling pathway (AID 743066; calls by dose curve). Background: In qHTS, concentration-response curves come from the screen itself.
The nature of experiment [2]: qHTS assay to identify small molecule antagonists of the estrogen receptor alpha (ER-alpha) signaling pathway - cell viability counter screen (AID 743074; calls by dose curve;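 note: HEK293 cells carrying ER-alpha-UAS-bla reporter stimulated with 17beta-estradiol; nearly all actives have a fitted effect of over 45% in size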; note: potency is the fitted concentration of half-maximal effect).
The nature of experiment [3]: qHTS assay to identify small molecule antagonists of the estrogen receptor alpha (ER-alpha) signaling pathway using the BG1 cell line - cell viability counter screen (AID 743081).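 Note: compound given together with 17beta-estradiol as the ER stimulus; nearly all actives have a fitted effect of over 45% in size.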 Note: potency is the fitted concentration of half-maximal effect.
The next experiment has as its target Aromatase (Homo sapiens) (UniProt P11511). Put plainly: qHTS assay to identify aromatase inhibitors (AID 743083). Note: nearly all actives have a fitted effect of over 55% in size. Note: potency is the fitted concentration of half-maximal effect.
A short description of experiment [4]: qHTS assay to identify aromatase inhibitors - cell viability counter screen (AID 743084).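 Note: cells stimulated with testosterone during compound exposure; nearly all actives have a fitted effect of over 55% in size.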 Note: potency is the fitted concentration of half-maximal effect.
Experiment [5] has as its target Aryl hydrocarbon receptor (Homo sapiens) (UniProt P35869). Put plainly: qHTS assay to identify small molecule that activate the aryl hydrocarbon receptor (AhR) signaling pathway (AID 743085).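 For activation: HG2L7.5c1 human HepG2 liver cells with stably integrated DRE-driven firefly reporter; series mostly up to about 70 µM.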 Note: nearly all actives have a fitted effect of over 15% in size. Note: potency is the fitted concentration of half-maximal effect. Put shortly: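 Stably transfected human liver carcinoma cells (HG2L7.5c1; 20 DRE-firefly luciferase) were incubated 5 h, dosed, and kept 24 h at 37C. Agonism was scored from increased luciferase luminescence.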

The nature of experiment [6]: qHTS assay to identify small molecule that activate the aryl hydrocarbon receptor (AhR) signaling pathway - cell viability counter screen (AID 743086). Note: nearly all actives have a fitted effect of over 45% in size. Note: potency is the fitted concentration of half-maximal effect. In a few lines:
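Cytotoxicity counter screen: CellTiter-Fluor signal (30 min, 37 C) in 4000 HepG2 cells/well carrying the DRE-luciferase reporter, following 24 h compound exposure at 37 C.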

Experiment [7] deals with Peroxisome proliferator-activated receptor gamma (Homo sapiens) (UniProt P37231). Put plainly: qHTS assay to identify small molecule agonists of the peroxisome proliferator-activated receptor gamma (PPARg) signaling pathway (AID 743094; active = well fitted activation curve with a large enough effect in the signal ratio in the repeat runs, not every such curve was filed as active; inconclusive = weak or mixed curves, or effect the other way; inactive = no such curve, though single readings can be large or run the other way; the % refers to the signal ratio). In a few lines: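 Beta-lactamase FRET fluorescence was the read-out after a 1 h room-temperature substrate step, following 17 h compound treatment at 37C of HEK293H cells expressing a UAS-driven bla reporter responsive to PPARg.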
Chain of Peroxisome proliferator-activated receptor gamma (Homo sapiens) (P37231 whole entry, looked up): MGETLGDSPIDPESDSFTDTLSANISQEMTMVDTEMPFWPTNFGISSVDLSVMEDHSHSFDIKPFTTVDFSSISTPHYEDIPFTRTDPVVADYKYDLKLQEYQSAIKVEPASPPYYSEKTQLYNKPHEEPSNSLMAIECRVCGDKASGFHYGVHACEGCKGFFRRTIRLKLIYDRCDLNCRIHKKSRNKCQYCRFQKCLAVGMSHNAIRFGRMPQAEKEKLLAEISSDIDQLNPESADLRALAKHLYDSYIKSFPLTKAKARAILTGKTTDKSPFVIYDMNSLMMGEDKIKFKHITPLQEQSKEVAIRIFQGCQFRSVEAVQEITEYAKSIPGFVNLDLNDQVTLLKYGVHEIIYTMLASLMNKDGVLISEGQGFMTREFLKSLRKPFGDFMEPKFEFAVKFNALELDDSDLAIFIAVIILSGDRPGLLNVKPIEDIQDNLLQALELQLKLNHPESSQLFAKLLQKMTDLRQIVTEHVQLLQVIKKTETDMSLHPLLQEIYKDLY

The target is the same in experiment [8]. Put plainly: qHTS assay to identify small molecule antagonists of the peroxisome proliferator-activated receptor gamma (PPARg) signaling pathway (AID 743191; calls by dose curve; note: nearly all actives have a fitted effect of over 30% in size; note: potency is the fitted concentration of half-maximal effect). In a few lines:
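Beta-lactamase reporter under UAS control in HEK293H PPARg-bla cells; compound treatment 17 h at 37C. Read-out: fluorescence intensity after 1 h room-temperature incubation with LiveBLAzer B/G FRET substrate.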

A short description of experiment [9]: qHTS assay to identify small molecule antagonists of the peroxisome proliferator-activated receptor gamma (PPARg) signaling pathway - cell viability counter screen (AID 743194). Note: nearly all actives have a fitted effect of over 55% in size. Note: potency is the fitted concentration of half-maximal effect. The settings on record: Potency: co-treated with 50 nM rosiglitazone unless noted. Put shortly:
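Viability was measured as CellTiter-Glo luminescence in GeneBLAzer PPARg UAS-bla HEK293H cells. These cells had been exposed 17 h at 37 C to compounds together with rosiglitazone at 50 nM final, with the beta-lactamase readout taken in the same wells.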

A short description of experiment [10]: qHTS assay for small molecule agonists of the antioxidant response element (ARE) signaling pathway (AID 743202; active = well fitted activation curve with a large enough effect in the signal ratio in the repeat runs, not every such curve was filed as active; inconclusive = weak or mixed curves, or effect the other way; inactive = no such curve, though single readings can be large or run the other way; the % refers to the signal ratio; note: potency is the fitted concentration of half-maximal effect). In a few lines:
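Quantitative high-throughput format in HepG2 cells bearing an integrated ARE-beta-lactamase reporter. Compound exposure lasted 16 h at 37 C, and fluorescence was read 2 h after adding LiveBLAzer B/G substrate at room temperature.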

Experiment [11] is described as follows: qHTS assay for small molecule agonists of the antioxidant response element (ARE) signaling pathway - cell viability counter screen (AID 743203; calls by dose curve; note: nearly all actives have a fitted effect of over 55% in size; note: potency is the fitted concentration of half-maximal effect). In a few lines: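 HepG2 cells carrying ARE-driven beta-lactamase; 2,000 cells/well; 5 hrs plating; compound pinned from DMSO; 16 hrs 37C/5% CO2; CellTiter-Glo added; 30 min RT; luminescence.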
Experiment [12] can be described thus: qHTS assay for small molecule activators of the heat shock response signaling pathway - cell viability counter screen (AID 743209). Note: nearly all actives have a fitted effect of over 50% in size. Note: potency is the fitted concentration of half-maximal effect. In a few lines: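 Luminescence from CellTiter-Glo, added after the beta-lactamase FRET read, gave the viability signal. Cells were HSE-bla HeLa treated with DMSO-dissolved compounds for 5 h at 37 C following overnight plating.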

Experiment [13] in a line: qHTS assay for small molecule activators of the heat shock response signaling pathway (AID 743210; active = well fitted activation curve with a large enough effect in the signal ratio in the repeat runs, with a control signal flat, not every such curve was filed as active; inconclusive = weak or mixed curves; the % refers to the signal ratio; note: potency is the fitted concentration of half-maximal effect;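 for activation: HeLa cells with beta-lactamase reporter driven by heat shock elements; series mostly up to about 63 µM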). Put shortly: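 HeLa HSE-bla cells, overnight plating; cpd in DMSO 5 h, 37 C; LiveBLAzer B/G FRET substrate 2.5 h RT; fluorescence intensity read.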
Experiment [14] can be described thus: qHTS assay to identify small molecule agonists of the peroxisome proliferator-activated receptor delta (PPARd) signaling pathway - cell viability counter screen (AID 743211). Note: nearly all actives have a fitted effect of over 55% in size. Put shortly: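 In the same wells used for beta-lactamase reporter measurement, cytotoxicity is scored by CellTiter-Glo. HEK293H PPARd-bla cells receive compound for 17 h at 37C following a 5 h settling period.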

Experiment [15] is described as follows: qHTS assay to identify small molecule antagonists of the thyroid receptor (TR) signaling pathway (AID 743065). Note: nearly all actives have a fitted effect of over 55% in size. Note: potency is the fitted concentration of half-maximal effect. Put shortly: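 Antagonism measured as loss of luciferase signal in GH3 cells stably carrying a TRE-luciferase reporter, co-treated with compound and T3 (1 nM final) for 23.5 h at 37 C. Viability was read in the same well by CellTiter-Fluor.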
Experiment [16] addresses Estrogen receptor (Homo sapiens) (UniProt P03372). The experiment in a line: qHTS assay to identify small molecule antagonists of the estrogen receptor alpha (ER-alpha) signaling pathway (AID 743069; active = well fitted curve in the direction sought with a large enough effect in the signal ratio in the repeat runs, not every such curve was filed as active; inconclusive = weak or mixed curves, or effect the other way; inactive = no such curve, though single readings can be large or run the other way; the % refers to the signal ratio; note: potency is the fitted concentration of half-maximal effect). Put shortly:
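ER-alpha-UAS-bla GripTite HEK293 line; 2% charcoal-stripped FBS overnight; plated, 4 hr 37C/5% CO2; cpd in DMSO + 17beta-estradiol, 18 hr 37C; LiveBLAzer B/G FRET substrate 2 hr RT; fluorescence intensity.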

Experiment [17] shares this target. The experiment in a line: qHTS assay to identify small molecule agonists of the estrogen receptor alpha (ER-alpha) signaling pathway (AID 743075; calls by dose curve;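 note: HEK293 GripTite cells with ER-alpha and UAS-driven beta-lactamase reporter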; note: potency is the fitted concentration of half-maximal effect).
For experiment [18] the target is unchanged. Put plainly: qHTS assay to identify small molecule agonists of the estrogen receptor alpha (ER-alpha) signaling pathway using the BG1 cell line (AID 743079). Note: nearly all actives have a fitted effect of over 20% in size. Note: potency is the fitted concentration of half-maximal effect.
Experiment [19] can be described thus: qHTS assay to identify small molecule antagonists of the estrogen receptor alpha (ER-alpha) signaling pathway using the BG1 cell line (AID 743080; calls by dose curve;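 note: BG1 cells stimulated with 17beta-estradiol alongside compound; nearly all actives have a fitted effect of over 25% in size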; note: potency is the fitted concentration of half-maximal effect). Put shortly:
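Readout is ONE-Glo luminescence, taken 30 min at room temperature after reagent addition, preceded by a CellTiter-Fluor viability read; BG1-Luc-4E2 cells had received compound and 17beta-estradiol for 21.5 h at 37 C.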

Structures are written as SMILES. Several values for one entry are separate records, joined by “and”; a condition that tells them apart may be missing. Identical values can stand only once. Where a structure was tested more than once in an assay, its records may differ in their call. Activity calls are given as the source filed them. Unless noted, calls come from the whole dose curve; as a rule, active = well fitted curve in the direction sought with a large enough effect in the repeat runs; inconclusive = weak or mixed curves; inactive = no such curve, though single readings can be large; an effect the other way counts as inactive or inconclusive.

Chain of Estrogen receptor (Homo sapiens) (P03372 whole entry, looked up): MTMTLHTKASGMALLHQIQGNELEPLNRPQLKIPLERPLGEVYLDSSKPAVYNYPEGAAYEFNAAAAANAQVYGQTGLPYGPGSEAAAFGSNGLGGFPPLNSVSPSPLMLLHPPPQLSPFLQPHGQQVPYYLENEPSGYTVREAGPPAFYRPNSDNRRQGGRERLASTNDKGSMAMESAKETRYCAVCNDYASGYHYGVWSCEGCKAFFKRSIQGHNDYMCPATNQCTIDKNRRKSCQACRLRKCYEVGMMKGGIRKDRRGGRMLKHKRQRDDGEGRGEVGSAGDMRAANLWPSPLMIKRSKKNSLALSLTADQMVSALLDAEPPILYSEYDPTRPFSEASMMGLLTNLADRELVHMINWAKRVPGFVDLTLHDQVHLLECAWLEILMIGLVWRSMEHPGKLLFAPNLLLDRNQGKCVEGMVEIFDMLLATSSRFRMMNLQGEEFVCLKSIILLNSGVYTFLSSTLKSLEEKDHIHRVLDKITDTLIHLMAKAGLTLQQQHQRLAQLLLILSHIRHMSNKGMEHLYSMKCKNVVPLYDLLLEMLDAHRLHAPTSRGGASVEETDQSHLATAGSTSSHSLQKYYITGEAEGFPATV
Chain of Aryl hydrocarbon receptor (Homo sapiens) (P35869 whole entry, looked up): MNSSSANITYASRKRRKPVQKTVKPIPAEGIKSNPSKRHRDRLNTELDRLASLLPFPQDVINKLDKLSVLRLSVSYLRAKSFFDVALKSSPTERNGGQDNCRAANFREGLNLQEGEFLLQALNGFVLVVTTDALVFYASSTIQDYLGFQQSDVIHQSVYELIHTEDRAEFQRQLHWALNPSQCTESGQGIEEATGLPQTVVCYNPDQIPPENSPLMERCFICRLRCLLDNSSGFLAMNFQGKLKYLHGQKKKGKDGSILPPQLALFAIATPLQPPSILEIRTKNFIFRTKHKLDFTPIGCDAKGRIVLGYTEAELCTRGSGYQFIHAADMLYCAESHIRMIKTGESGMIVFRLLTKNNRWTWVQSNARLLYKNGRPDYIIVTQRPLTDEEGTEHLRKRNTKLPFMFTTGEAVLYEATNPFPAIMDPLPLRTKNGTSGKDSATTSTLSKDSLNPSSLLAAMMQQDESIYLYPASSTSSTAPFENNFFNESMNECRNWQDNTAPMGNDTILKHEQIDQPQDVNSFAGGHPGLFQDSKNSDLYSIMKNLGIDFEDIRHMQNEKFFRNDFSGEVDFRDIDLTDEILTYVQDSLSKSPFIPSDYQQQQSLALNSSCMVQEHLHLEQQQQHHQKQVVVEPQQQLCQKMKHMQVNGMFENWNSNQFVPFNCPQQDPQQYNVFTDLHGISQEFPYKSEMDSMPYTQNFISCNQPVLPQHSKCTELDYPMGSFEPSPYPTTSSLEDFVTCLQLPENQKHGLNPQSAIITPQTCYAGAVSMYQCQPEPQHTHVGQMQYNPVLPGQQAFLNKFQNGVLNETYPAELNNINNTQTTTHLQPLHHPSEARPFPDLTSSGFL
Chain of Aromatase (Homo sapiens) (P11511 whole entry, looked up): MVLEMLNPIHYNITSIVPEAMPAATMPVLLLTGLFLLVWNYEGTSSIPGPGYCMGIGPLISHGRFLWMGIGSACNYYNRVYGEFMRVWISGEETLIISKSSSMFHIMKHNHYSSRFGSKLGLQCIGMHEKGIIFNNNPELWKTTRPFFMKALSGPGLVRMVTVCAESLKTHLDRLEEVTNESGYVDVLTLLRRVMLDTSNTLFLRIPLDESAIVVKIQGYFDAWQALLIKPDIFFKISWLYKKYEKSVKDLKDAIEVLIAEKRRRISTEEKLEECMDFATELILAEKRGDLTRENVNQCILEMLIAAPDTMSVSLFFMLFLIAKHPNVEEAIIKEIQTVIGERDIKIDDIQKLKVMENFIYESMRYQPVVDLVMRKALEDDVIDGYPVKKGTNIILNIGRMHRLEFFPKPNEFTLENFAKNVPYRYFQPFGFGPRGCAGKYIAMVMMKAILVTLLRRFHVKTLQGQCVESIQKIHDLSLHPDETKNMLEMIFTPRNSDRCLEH

In the case of `CCCCCc1cc(O)cc(O)c1`, the Potency result (in [1]; in [2]; in experiment [3]; with Aromatase (Homo sapiens); in [4]; in experiment [6]) was “inactive” each time. In addition, the Potency result in experiment [7], in [9], in experiment [11], in [12], in experiment [13] and in experiment [14] was “inactive” each time. The Potency was 61.4 µM (active) in [5]; 24.7 µM (active) in [8]; 48.8 µM (active) and 48.6 µM (active) in experiment [10].

`CC(C)(c1cc(Cl)c(O)c(Cl)c1)c1cc(Cl)c(O)c(Cl)c1`: the Potency is 21.7 µM (active) and 48.6 µM (active) in [15]; 49 µM (active) and 24.5 µM (active) in experiment [9]; 15.4 µM (active) and 19.3 µM (active) in experiment [10]. Further, the Potency entry (in experiment [3]; with Aromatase (Homo sapiens); in experiment [4]; in experiment [6]; in experiment [12]) was “inactive” in each case.

With `CC1(C)C(C=C(Cl)Cl)C1C(=O)OC(C#N)c1cccc(Oc2ccccc2)c1` (centres undefined), the Potency entry in [1], in [16], in experiment [2], in experiment [17], in experiment [18] and in [19] was “inactive” in each case. Moreover, the Potency entry (in experiment [3]; with Aromatase (Homo sapiens); in [4]; in experiment [5]; in experiment [6]; in experiment [8]) was “inactive” in each case. Besides, the Potency result in [9], in experiment [11], in [12], in experiment [13] and in experiment [14] was “inactive” throughout.

Turning to `c1ccc(NNc2ccccc2)cc1`, the Potency in experiment [15] is 68.6 µM (active). The Potency entry in experiment [1], in experiment [2], in experiment [3], in [6], in [9] and in [10] was “inactive” throughout. The Potency result in [11], in [12], in experiment [13] and in experiment [14] was “inactive” in each case.

Turning to `Oc1ccc(-c2ccccc2)cc1`, the Potency entry (in experiment [1]; in experiment [16]; in [2]; in [3]; with Aromatase (Homo sapiens); in experiment [4]) was “inactive” in each case. The Potency entry in experiment [5], in [6], in experiment [9], in [11] and in experiment [12] was “inactive” in each case. The Potency in [8] was 30.5 µM (active); in [10], 53.8 µM (active) and 21.7 µM (active).

In the case of `c1nc[nH]n1`, the Potency result in [16], in experiment [2], in [17], in experiment [18], in [19] and in [3] was “inactive” each time. Besides, the Potency result (with Aromatase (Homo sapiens); in experiment [4]; in [6]; in experiment [8]; in [9]; in [10]) was “inactive” in each case. The Potency entry in experiment [11] and in experiment [12] was “inactive” in each case.

As to `c1ccc(P(c2ccccc2)c2ccccc2)cc1`, the Potency entry in experiment [1], in experiment [16], in experiment [2], in experiment [17], in [18] and in [19] was “inactive” in each case. The Potency result (in experiment [3]; in the experiment with Aromatase (Homo sapiens); in [4]; in [6]; in experiment [7]; in experiment [8]) was “inactive” in each case. Moreover, the Potency entry in experiment [9], in experiment [11] and in [12] was “inactive” in each case.

For the molecule `Oc1cc(Cl)ccc1Oc1ccc(Cl)cc1Cl`, the Potency in experiment [15] was 8.84 µM (active); in [2], “inactive and 11.2 µM (active)”; with Aromatase (Homo sapiens) it was “inactive and 24.8 µM (active)”; in experiment [4], “inactive and 22.2 µM (active)”; in experiment [9] it was 6.31 µM (active); in experiment [11], 27.9 µM (active). Besides, the Potency in [12] is 30.7 µM (active) and 29.8 µM (active). Further, the Potency result in [1] and in [3] was “inactive” in each case.

`CC(C)C(=O)OCC(C)(C)C(OC(=O)C(C)C)C(C)C` (centres undefined): the Potency result (in [1]; in experiment [16]; in experiment [2]; in experiment [19]; in experiment [3]; with Aromatase (Homo sapiens)) was “inactive” throughout. Further, the Potency entry in experiment [4], in experiment [6], in experiment [7], in experiment [8], in experiment [10] and in experiment [11] was “inactive” each time. In addition, the Potency entry in experiment [14] is “inactive”. In addition, the Potency in [17] is 6.92 µM [inconclusive] (active); in experiment [18], 12.2 µM (active); in experiment [9], 35 µM [setting not given] (active); in experiment [12], 24.8 µM (active) and inactive.

In the case of `CCC(C)c1cc([N+](=O)[O-])cc([N+](=O)[O-])c1O` (centres undefined), the Potency result in experiment [1], in experiment [2], in experiment [17], in experiment [18], in [19] and in experiment [7] was “inactive” each time. Further, the Potency result in experiment [8], in experiment [9], in experiment [12] and in [14] was “inactive” each time. In addition, the Potency entry in [16] is “inactive and 6.92 µM [inhibitor] (active)”; in experiment [3] it was “inactive and 4.86 µM (active)”; with Aromatase (Homo sapiens), “inactive and 30.6 µM (active)”; in experiment [4], “inactive and 27.3 µM (active)”; in [6], “inactive and 13.7 µM (active)”; in experiment [10], “inactive and 611 nM (active)”. The Potency entry in experiment [11] is “inactive and 969 nM (active)”.

As for `N#CCCCl`, the Potency entry in experiment [15], in experiment [1], in [2], in experiment [3], in experiment [6] and in experiment [9] was “inactive” throughout. In addition, the Potency entry in [10], in experiment [11] and in experiment [12] was “inactive” in each case.

Turning to `O=[N+]([O-])c1c(Cl)c(Cl)c(Cl)c(Cl)c1Cl`, the Potency result in experiment [1], in experiment [16], in experiment [2], in experiment [17], in experiment [18] and in [19] was “inactive” in each case. In addition, the Potency result in experiment [3], in [4], in [5], in [6], in [9] and in [12] was “inactive” each time. Also, the Potency result in experiment [13] and in experiment [14] was “inactive” each time. Moreover, the Potency entry was “inactive and 61.1 µM (active)” with Aromatase (Homo sapiens); 24.2 µM (active) in [10]; 19.3 µM (active) in experiment [11].

For the molecule `CCOc1cc(Oc2ccc(C(F)(F)F)cc2Cl)ccc1[N+](=O)[O-]`, the Potency result (in experiment [1]; in experiment [16]; in [2]; in experiment [17]; in experiment [3]; with Aromatase (Homo sapiens)) was “inactive” each time. The Potency entry in experiment [4], in experiment [5], in experiment [6], in [7], in [8] and in experiment [9] was “inactive” throughout. In addition, the Potency entry in [11] and in experiment [12] was “inactive” each time. In addition, the Potency in experiment [19] is 31 µM (active).

With `CCOC(=S)S`, the Potency in [15] was 51.7 µM (active); in the experiment with Aromatase (Homo sapiens), 68.6 µM (active) and 58 µM (active); in [12], 17.4 µM (active); in experiment [13] it was 2.24 µM (active). The Potency entry in experiment [1], in [2], in [3], in [5], in experiment [6] and in [9] was “inactive” in each case. Besides, the Potency entry in experiment [10] and in experiment [11] was “inactive” throughout.

For the origin of these results see PubChem BioAssay (Tox21).
